Screening data (PubChem)
A selection: hits, their analogues and other compounds. The true share with any hit is near 4.7%.
tim23-1 inh: growth inhibitors of tim23-1 mutant yeast. S. cerevisiae tim23-1 growth, BacTiter-Glo luminescence, 24 h. inhibition, % at 20 µM. 1.3% of 330,000 active. AID 463212;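 active = growth inhibition of the mutant yeast at or above 50%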;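 also: temperature-sensitive mutant grown at 25 °C; plate controls were DMSO-treated mutant yeast for no effect and medium wells lacking yeast for full effect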
TIM10 inh: inhibits growth of TIM10 yeast strain; S. cerevisiae TIM10 strain growth, BacTiter-Glo luminescence, 24 h; inhibition, % at 10 µM; 1.4% of 330,000 active;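 active = inhibition of 40% or more at the single tested concentration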;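 also: wild-type TIM10 isogenic control strain grown at permissive 25 °C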
tim10-1 inh: inhibits growth of tim10-1 mutant yeast; S. cerevisiae tim10-1 ts strain growth, BacTiter-Glo, 24 h; inhibition, % at 20 µM; 2.2% of 330,000 active;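 active = inhibition of at least 40%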;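 also: mutant grown at 25 °C; 0% = DMSO wells with yeast and 100% = wells holding no yeast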
EBI2 antag: blocks human EBI2 receptor beta-arrestin signaling. P32249. EBI2 beta-arrestin recruitment, luminescence, 7a,25-OHC stimulated. inhibition, % at 5 µM. 0.81% of 360,000 active. AID 651636; in the data active = inhibition above about 38%;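 also: enzyme fragment complementation signal reports receptor beta-arrestin coupling in cells; 0% = agonist plus DMSO wells and 100% = wells without agonist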
Target sequence (P32249 whole entry, looked up, the tested form may be a part): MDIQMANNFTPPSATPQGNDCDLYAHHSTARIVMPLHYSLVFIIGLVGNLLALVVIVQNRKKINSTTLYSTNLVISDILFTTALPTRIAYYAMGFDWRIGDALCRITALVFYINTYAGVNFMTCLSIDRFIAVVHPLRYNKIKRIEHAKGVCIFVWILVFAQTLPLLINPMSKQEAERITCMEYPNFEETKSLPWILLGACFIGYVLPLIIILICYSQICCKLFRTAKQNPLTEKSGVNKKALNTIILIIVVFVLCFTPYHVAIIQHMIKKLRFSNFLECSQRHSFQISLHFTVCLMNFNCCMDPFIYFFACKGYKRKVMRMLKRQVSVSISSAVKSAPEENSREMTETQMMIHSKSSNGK
PfHsp90 yeast 2: reduces growth (ATP signal) of yeast expressing P. falciparum Hsp90. S. cerevisiae expressing PfHsp90, BacTiter-Glo ATP, 48 h; yeast lacking PDR1 and PDR3 efflux regulators. inhibition, % at 9.4 µM. 0.32% of 310,000 active. AID 504621;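 active = every replicate shows inhibition above about 80%, whatever the replicate mean, limit read from the data; inconclusive = mean inhibition reaches the set limit but some replicate falls short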;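 also: 0% = DMSO neutral controls and 100% = 20 µM radicicol positive controls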
SKKanGAS inh: SKKanGAS growth inhibition; S. pyogenes SKKanGAS, kanamycin growth, BacTiter-Glo, 6 h; inhibition, % at 7.5 µM; 1.3% of 300,000 active; AID 1662;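 active = mean replicate score, as percent of positive control median, at least 50; inconclusive = mean below 50 but one replicate at or above 50; inactive = mean and every replicate below 50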;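 also: strain carries kanamycin resistance gene driven by streptokinase promoter and grows in 40 µg/ml kanamycin; loss of luminescence reflects streptokinase promoter inhibition or plain growth inhibition; 0% = median of DMSO wells and 100% = positive control at its reference dose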
TIM10 conf: confirmation of TIM10 yeast growth inhibitors. shares compounds with TIM10 inh. S. cerevisiae tim10 strain growth, BacTiter-Glo luminescence, 24 h. inhibition, % at 10 µM. 63% of 4,600 active. AID 463215;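 active = inhibition of yeast growth at or above a set limit in either of two replicates at 10 µM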;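 also: this counterscreen used the strain with wild-type TIM10; 0% = yeast with DMSO and 100% = medium wells lacking yeast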
Active calls of the source: *; ? = inconclusive; / = no result given; ! = a repeat was not active.

SMILES | tim23-1 inh | TIM10 inh | tim10-1 inh | EBI2 antag | PfHsp90 yeast 2 | SKKanGAS inh | TIM10 conf
O=C(Nc1ccc(Cl)c(Cl)c1)c1ccc(Cl)c(Cl)c1 | 7 | 15 | -29 | 1 | 8 | 12 | /
CCOc1ccc(-c2nc3n(c(=O)c2C#N)CCCS3)cc1 | 11 | 97* | 26 | -10 | -15 | 58* | 16
O=C(NC(=S)Nc1ccc2c(c1)OCCO2)c1cccc2ccccc12 | 40 | 44* | 39 | 4 | 4 | 33 | 48*
Cn1c(SCC(=O)N/N=C/c2ccc([N+](=O)[O-])s2)nnc1-c1ccccc1 | 43 | 71* | 28 | 6 | ? | 8 | 82*
O=C(Nc1cccc(F)c1)c1cc(S(=O)(=O)NCCC2=CCCCC2)ccc1F | 39 | 42* | 34 | -5 | -15 | 9 | -31
c1ccc(-c2nc3cnccn3c2Nc2ccc3c(c2)OCCO3)cc1 | 35 | 44* | 34 | 16 | 21 | 5 | 12
Cc1ccc(S(=O)(=O)N(CC(=O)NC2CCCCCC2)c2ccccc2F)cc1 | 8 | 40* | 16 | 5 | -6 | 3 | 11
CCS(=O)(=O)N1CCC(C(=O)Oc2ccc(C)c(C)c2)CC1 | 10 | -6 | 5 | -5 | 0 | 0 | /
COc1cccc2cc(-c3nc4ccccc4[nH]3)c(=O)oc12 | 14 | 54* | -31 | -1 | 28 | -2 | 36*
Cc1[nH]c(=S)sc1Cc1ccc(Cl)c(Cl)c1 | 18 | 42* | 28 | / | / | 28 | -13
c1ccc(Cc2nc3ccccc3n2Cc2ccccc2)cc1 | 14 | 44* | 29 | 4 | -10 | 10 | 32*
Cc1ccc(Cl)cc1N1CCN(C(=O)c2ccc3nc[nH]c3c2)CC1 | 40 | 48* | 31 | -53 | -6 | -3 | 37*
CCc1c(-c2ccccc2)nc2sc3c(c2c1N)CCCC3 | 35 | 45* | 38 | 2 | 12 | 15 | 49*
COc1cccc(/C=C2\N=C(c3c(-c4ccccc4)noc3C)OC2=O)c1 | 49 | 47* | 40 | -8 | 7 | 12 | 25
O=S(=O)(Nc1ccc(-n2cccc2)cc1)c1ccc(Cl)c(Cl)c1 | 40 | 45* | -57 | -17 | -15 | 50* | 41*
Cc1ccnc(NC(=O)C2CC(=O)N(c3ccc4c(c3)OCCO4)C2)c1 (configuration not stated) | 21 | 8 | 25 | 6 | 16 | -2 | /
Cc1ccc(O)c(C(=O)/C=C/c2ccc3c(c2)OCCCO3)c1 | 37 | 49* | 38 | 20 | -7 | -48 | 56*
CN(C)C(=O)c1cc(Cl)ccc1Sc1cc(Cl)ccc1Cl | 40 | 13 | 31 | 14 | -28 | 4 | /
CC(C)C(NS(=O)(=O)c1cccc2nsnc12)C(=O)N1CCCCC1 (configuration not stated) | 17 | 14 | 26 | -5 | 16 | 7 | /
CCOC(=O)c1cccc(NC(=O)c2c(N)n(C)c(=O)[nH]c2=O)c1 | -1 | -3 | 2 | / | / | -5 | /
Cc1ccc(N2CC(O)=C(c3nc4ccccc4c(=O)[nH]3)C2=N)cc1C | 46 | 47* | 13 | -12 | 18 | 17 | 21
CCc1ccc(S(=O)(=O)Nc2ccc(N3CCN(C)CC3)cc2)cc1 | -6 | 13 | 5 | 1 | 7 | -11 | /
C/C=C/c1cnc2c(c1)C(=O)N([C@H](C)CO)C[C@H](C)[C@@H](CN(C)C(=O)CN1CCOCC1)O2 | / | / | / | 4 | / | / | /
COc1ccc(S(=O)(=O)n2nc(OC(=O)c3ccc(C)cc3)cc2N)cc1 | 39 | 53* | 34 | -23 | 0 | -9 | 35*
Cc1cc(C)nc(SCc2cc(=O)c(OC(=O)c3ccco3)co2)n1 | 37 | 42* | 18 | 0 | -8 | 2 | 37*
SMILES | tim23-1 inh | TIM10 inh | tim10-1 inh | EBI2 antag | PfHsp90 yeast 2 | SKKanGAS inh | TIM10 conf
COc1ccc(CCN2CC(C(=O)NCCc3ccccc3C)CCC2=O)cc1 (configuration not stated) | 18 | 4 | 25 | 17 | -2 | -11 | /
Cc1ccc(NS(=O)(=O)c2c(C)[nH]c(C)c2C(=O)N2CCCCC2)cc1F | 16 | 2 | 2 | -13 | -11 | 18 | /
O=C(OCC(=O)N1CCN(c2ccccc2)CC1)c1ccc[n+]([O-])c1 | -5 | 8 | -7 | -8 | -3 | 2 | /
CCOc1cc(/C=N/Nc2ccccc2Cl)ccc1OCC(=O)O | / | / | / | 0 | 21 | / | /
Cc1c(Cl)cccc1NC(=S)NCc1cccs1 | 26 | 36 | 37 | -7 | 8 | 12 | /
O=C1OC(c2ccccc2)=C/C1=C/c1cccs1 | 43 | 46* | 12 | 12 | 0 | -3 | -35
COc1cccc(C2=NCCc3cc4c(cc32)OCO4)c1OC | 10 | 9 | 19 | -11 | -2 | 14 | /
COCCCNS(=O)(=O)c1ccc(Oc2ncc(C(F)(F)F)cc2Cl)cc1 | 25 | 3 | 24 | 0 | -32 | -9 | /
NNc1nc(Nc2ccc([N+](=O)[O-])cc2)nc(N2CCCCCC2)n1 | 42 | 97* | 33 | 16 | -10 | 82* | 25
Cc1ccc(NC(=S)NC(=O)C2CCCC2)c(Br)c1 | 45 | 41* | 27 | 2 | -24 | / | 35*
COc1ccc(-c2cc(C(F)F)n3ncc(C(=O)NCC4CCCO4)c3n2)cc1 (configuration not stated) | 21 | 45* | 23 | 23 | -3 | -1 | 34*
COc1ccccc1C(=O)NCCC(=O)NCc1ccncc1 | 10 | 4 | 6 | 4 | -19 | / | /
COc1ccc2cc3[n+](cc2c1OC)CCc1cc2c(cc1-3)OCO2 | 12 | 51*! | 39 | -4 | -3 | 7 | 30
CCOC(=O)c1nnn(-c2ccc([N+](=O)[O-])cc2[N+](=O)[O-])c1C | 44 | 41* | 23 | -32 | 12 | 5 | 37*
O=C(Oc1ccc2c(=O)c(Cl)coc2c1)c1cccnc1 | -27 | 45* | -12 | -7 | 8 | -10 | -13
O=C(/C=C/c1ccc(O)cc1)c1ccccc1 | 19 | 34 | 7 | -2 | 6 | 33 | /
O=C(NC12CC3CC(CC(C3)C1)C2)N(Cc1ccccc1)Cc1ccncc1 | 37 | 44* | 30 | 7 | / | -3 | 32*
O=C(CSc1n[nH]c(-c2cccnc2)n1)Nc1ccccc1C(F)(F)F | 5 | 7 | -13 | -3 | 34 | -6 | /
COc1ccc(N(CC(=O)NCc2ccccc2OC)S(=O)(=O)c2ccccc2)cc1 | 32 | 10 | 28 | -5 | 14 | 2 | /
CCN1C(=O)C(CC(=O)Nc2ccc(OC)cc2)N(CCc2ccc(F)cc2)C1=S (configuration not stated) | 42 | 42* | 38 | 3 | 12 | 12 | 26
COc1ccccc1NC(=S)N1CCN(c2ncccn2)CC1 | 2 | 95* | -14 | -7 | -7 | -1 | 3
